High-throughput results deposited in PubChem by several laboratories.
ATG4B inh: blocks human ATG4B protease cleavage of LC3 substrate; Q9Y4P1; ATG4B cleavage of LC3-PLA2, NBD-HPC fluorescence, 1 h; inhibition, % at 8.33 µM; actives 0.51% (n = 340,000); AID 504462; in the data active = inhibition above about 40%
Target sequence (Q9Y4P1 whole entry, looked up): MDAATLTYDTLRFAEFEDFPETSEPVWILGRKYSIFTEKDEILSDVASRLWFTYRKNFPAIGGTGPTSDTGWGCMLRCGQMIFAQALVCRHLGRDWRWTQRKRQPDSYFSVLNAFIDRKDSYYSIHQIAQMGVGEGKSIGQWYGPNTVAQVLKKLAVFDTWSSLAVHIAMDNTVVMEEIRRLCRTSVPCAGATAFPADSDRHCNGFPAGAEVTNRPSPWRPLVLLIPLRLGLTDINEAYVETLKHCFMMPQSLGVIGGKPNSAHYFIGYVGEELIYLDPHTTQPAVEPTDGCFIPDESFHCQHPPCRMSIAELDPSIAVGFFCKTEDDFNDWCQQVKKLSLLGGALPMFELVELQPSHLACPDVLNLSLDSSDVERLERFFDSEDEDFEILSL
tim23-1 inh: tim23-1 yeast growth inhibition; S. cerevisiae tim23-1 growth, BacTiter-Glo luminescence, 24 h; AID 463212; inhibition, % at 20 µM; actives 1.3% (n = 330,000);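 active = growth inhibition of the mutant yeast at or above 50%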;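 also: temperature-sensitive mutant grown at 25 °C; plate controls were DMSO-treated mutant yeast for no effect and medium wells lacking yeast for full effect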
tim10-1 inh: tim10-1 yeast growth inhibition; inhibition, % at 20 µM; actives 2.2% (n = 330,000); S. cerevisiae tim10-1 ts strain growth, BacTiter-Glo, 24 h;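 active = inhibition of at least 40%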;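 also: mutant grown at 25 °C; 0% = DMSO wells with yeast and 100% = wells holding no yeast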
SKKanGAS inh: inhibitors of SKKanGAS S. pyogenes growth in kanamycin (SK-promoter or general growth effect) | BacTiter-Glo, 6 h | inhibition, % at 7.5 µM | actives 1.3% (n = 300,000) | AID 1662;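 active = mean replicate score, as percent of positive control median, at least 50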;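 also: strain carries kanamycin resistance gene driven by streptokinase promoter and grows in 40 µg/ml kanamycin; loss of luminescence reflects streptokinase promoter inhibition or plain growth inhibition; 0% = median of DMSO wells and 100% = positive control at its reference dose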
PfHsp90 yeast 2: reduces growth (ATP signal) of yeast expressing P. falciparum Hsp90; inhibition, % at 9.4 µM; actives 0.32% (n = 310,000); S. cerevisiae expressing PfHsp90, BacTiter-Glo ATP, 48 h; yeast lacking PDR1 and PDR3 efflux regulators; AID 504621;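 active = every replicate shows inhibition above about 80%, whatever the replicate mean, limit read from the data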;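 also: 0% = DMSO neutral controls and 100% = 20 µM radicicol positive controls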
TIM10 inh: growth inhibitors of TIM10 yeast strain | actives 1.4% (n = 330,000) | inhibition, % at 10 µM | AID 463195 | S. cerevisiae TIM10 strain growth, BacTiter-Glo luminescence, 24 h;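 active = inhibition of 40% or more at the single tested concentration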;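 also: wild-type TIM10 isogenic control strain grown at permissive 25 °C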
tim23-1 conf: tim23-1 yeast growth inhibition, confirmed; shares compounds with tim23-1 inh; S. cerevisiae tim23-1 growth, BacTiter-Glo luminescence, 24 h; inhibition, % at 20 µM; actives 83% (n = 4,400); AID 463218;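 active = inhibition above about 39% in either of two replicate wells at 20 µM, limit read from the data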;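 also: temperature-sensitive tim23-1 mutant grown at 25 °C; 0% = DMSO wells with yeast and 100% = medium wells without yeast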
An asterisk follows results filed as active; u = inconclusive; x = not tested or not shown. Only some compounds are listed: those with a hit (about 4.7% of all), similar ones and a draw of the others.

SMILES	ATG4B inh	tim23-1 inh	tim10-1 inh	SKKanGAS inh	PfHsp90 yeast 2	TIM10 inh	tim23-1 conf
Cc1cccc(C(=O)O/N=C(\N)c2ccc(Br)cc2)c1	-1	96*	7	-4	25	12	51*
CC(=O)c1ccc(N2CCN(C(=S)Nc3cccc(Cl)c3)CC2)cc1	1	96*	9	1	-6	1	11
CCOC(=O)c1cn(C2CC2)c2c(F)c(F)c(F)cc2c1=O	2	-3	-30	-20	-20	-25	x
Nc1ccccc1N=c1ssnc1Cl	-8	x	x	x	6	x	x
N/C(Cc1ccc(Cl)c(Cl)c1)=N\OC(=O)c1ccc(Br)o1	-5	77*	40	-8	95*	-12	80*
Cc1cc2oc(=O)cc(CN(C)Cc3cccc(F)c3)c2cc1Cl	0	18	9	29	-4	12	x
COc1ccccc1/C=C1\C(=O)Nc2ccccc21	1	62*	31	-5	-20	35	46*
Cn1cncc1C#Cc1c(C=O)n(C)c2ccccc12	-5	67*	37	x	18	39	62*
C[C@H]1CN(S(=O)(=O)c2ccc3c(c2)OCCO3)CCN1S(=O)(=O)c1c(F)cccc1F	-4	51*	21	x	5	22	31
Cc1cccc(NC(=S)/N=C(\N)Nc2nc(C)c3ccc(C)cc3n2)c1	17	20	35	u	-27	24	x
O=C(Nc1ccc(N2CCN(C(=O)c3cccs3)CC2)cc1)c1ccc(Br)o1	-5	55*	29	x	-1	32	54*
C=CCn1c(-c2cccc(S(=O)(=O)N3CCOCC3)c2)n[nH]c1=S	-9	-2	-11	x	x	-11	x
S=C(Nc1ccc(Nc2ccccc2)cc1)Nc1ccccn1	19	52*	26	66*	-22	31	27
CC(=O)Nc1ccc(C2=CC(=O)C[C@H](c3ccc(Cl)cc3)C2)cc1	-4	51*	19	x	-24	16	42*
O=C(c1ccccc1Br)N1CCc2c([nH]c3ccccc23)C1	-6	61*	14	5	37	17	36
COc1ccc(C(=O)Nc2nc3ccccc3[nH]2)cc1	-1	60*	-38	22	31	24	61*
CC(C)CNC(=S)NNC(=O)CC(C)O (stereo unspecified)	-11	6	-1	-26	-21	10	x
COc1ccc(/C=C(\C#N)c2nc3ccccc3[nH]2)cc1O	-10	51*	-29	-2	-4	-4	43*
Cc1ccc(CSc2nnc(-c3cccc(S(=O)(=O)N4CCOCC4)c3)n2C2CCCC2)cc1	-13	52*	15	-7	-1	17	43*
Fc1cccc(Cl)c1C1Nc2cccc3cccc(c23)N1	10	34	33	25	8	17	x
CC(C)(C)c1ccccc1OCC(=O)NCCC(=O)O	-3	-4	8	-8	-15	5	x
CCOC(=O)/C(=N\Nc1ncnc2ccccc12)c1ccc(OC)cc1	-10	1	-9	11	-14	6	x
Cn1nc(-c2ccccc2F)c2cc(C(=O)Nc3ccc4c(c3)OCCO4)sc21	-19	54*	38	26	-3	27	55*
COc1ccc(CN(CC(O)COCc2ccccc2)S(=O)(=O)c2ccccc2Br)cc1OC (stereo unspecified)	9	50*	25	x	-5	4	36*
C=CCc1cccc(CNc2ccc(S(=O)(=O)Nc3nccnc3OC)cc2)c1O	-4	15	19	4	3	-14	x
SMILES	ATG4B inh	tim23-1 inh	tim10-1 inh	SKKanGAS inh	PfHsp90 yeast 2	TIM10 inh	tim23-1 conf
CCn1c2ccccc2c2cc(/C=N/n3c(-c4cc(C)[nH]n4)n[nH]c3=S)ccc21	17	16	-6	15	-10	6	x
Fc1cccc(-c2cc3nc4c(c(N5CCC6(CC5)OCCO6)n3n2)CCCC4)c1	-1	52*	21	6	-64	31	37
N#C/C(C(N)=O)=c1/ccc2c(c1)N1C3=C(CCCC3)CC3CCCCC31N=2 (stereo unspecified)	13	63*	26	11	x	19	52*
COc1cccc(NC(=S)NN2CCN(C)CC2)c1	0	23	8	-5	-9	-1	x
O=C(NC(=S)Nc1ccccn1)c1ccccc1	0	50*	28	2	26	15	28
NC(=S)n1[nH]c(-c2ccc([N+](=O)[O-])cc2)c(N=Nc2ccc(O)cc2)c1=O	-4	-2	21	12	x	-9	x
Cc1c(N2C(=O)/C(=C\c3ccccc3O)SC2=S)c(=O)n(-c2ccccc2)n1C	-4	67*	24	8	-29	32	63*
Cc1[nH][nH]c(=O)c1C(c1ccc(-c2cccc(Cl)c2)o1)c1c(C)[nH][nH]c1=O	4	78*	3	5	11	-19	62*
CCOC(=O)[C@H]1[C@H]2COc3ccc(Br)cc3[C@@H]2N2C(=O)N(c3ccccc3)C(=O)[C@@]12C	4	50*	24	x	-12	24	28
COc1cc2c3c(c1OC)C1(C=CC(=O)C=C1)CC3N(C(=O)c1ccccc1)CC2 (stereo unspecified)	7	8	21	-1	x	-1	x
Oc1ccccc1-c1cc(-c2ccc3c(c2)OCCO3)n[nH]1	4	66*	31	-19	47	31	-2
COc1ccc(NC(=O)CCCn2c(=O)c3sccc3n(Cc3ccc(C)cc3C)c2=O)cc1	-8	23	11	2	x	14	x
O=C(/C=C/c1c(F)cccc1Cl)N1CCc2ccccc2C1	33	59*	20	9	-96	12	59*
O=C(N/N=C/c1ccccn1)c1ccc(Cl)c(Cl)c1	x	62*	27	53*	-4	24	49*
CCN1CCC2(CC1)N=C(c1ccc(F)cc1)C(=S)N2C(=O)c1ccc(C(C)(C)C)cc1	8	53*	8	-8	-23	13	-13
COc1ccccc1C(=O)NCCC(=O)Nc1ccc(S(=O)(=O)N2CC(C)CC(C)C2)cc1 (stereo unspecified)	-38	-1	-2	x	18	1	x
CCOC(=O)CN1C(=O)CC(c2ccc([N+](=O)[O-])cc2)C1=O (stereo unspecified)	-4	66*	34	2	-8	21	66*
Cc1ccc(S(=O)(=O)NC2CC(C)(C)NC(C)(C)C2)cc1C	-5	-11	-9	3	-9	-1	x
Cc1nn(-c2ccccc2)c(C)c1/C=N/NC(=O)c1cc(C23CC4CC(CC(C4)C2)C3)[nH]n1	-4	53*	24	64*	-7	32	47*
O=C(C1COc2ccccc2O1)N1CCN(c2ccc(F)cc2)CC1 (stereo unspecified)	-6	7	10	-18	11	15	x
COc1ccc(Nc2nc(NCc3ccco3)nc(N/N=C/c3ccccc3)n2)cc1	15	21	7	35	-15	8	x
O=C1OC(CCl)CN1Cc1c(Cl)cccc1Cl (stereo unspecified)	-9	11	12	-16	-2	19	x
